The nature of test [1]: binders of probe aFSTL3 on microarray, primary screen, stem cell growth factor project, biochemical, small-molecule microarray, fluorescence 635/667 (AID 1064).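 Further: measures binding of the biotinylated anti-FSTL3 antibody to printed compounds.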 The conditions noted are these: higher = more signal.
Test [2] can be described thus: binders from COS7 lysate, DM2A8 probe, primary screen, torsin A project, cell lysate, small-molecule microarray, fluorescence 635/667 (AID 1065). The conditions noted are these: higher = more signal, COS7 lysate expressing mutant human TOR1A.
Test [3] is described as follows: binders of probe aFGF2 on microarray, primary screen, stem cell growth factor project, biochemical, small-molecule microarray, fluorescence 635/667 (AID 1067).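 Further: measures binding of biotinylated aFGF2 protein to printed compounds on slides; z-score merges feature fluorescence and signal-to-noise across triplicate slides.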 The conditions noted are these: higher = more signal.
A short description of test [4]: binders of probe aFGF10 on microarray, primary screen, stem cell growth factor project, biochemical, small-molecule microarray, fluorescence 635/667 (AID 1071).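 Further: score merges 667 nm spot intensity and signal to noise from triplicate slides.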 Conditions: higher = more signal.
Test [5] concerns the target Neurogenic locus notch homolog protein 2 (Homo sapiens) (UniProt Q04721). Put plainly: Notch2 binders on small-molecule microarrays, primary screen, biochemical, small-molecule microarray, 635 nm fluorescence, stem cell growth factors (AID 1073). Conditions: Notch2 binding, higher = more signal.
Test [6] has as its target Pro-neuregulin-1, membrane-bound isoform (Homo sapiens) (UniProt Q02297). Put plainly: NRG1 binders on small-molecule microarrays, primary screen, psychiatric disease protein project, biochemical, small-molecule microarray, fluorescence 635/667 (AID 1075).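 Further: score combines 667 nm spot fluorescence with signal to noise.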 Conditions: NRG1 binding, 635 nm fluorescence, higher = more signal.
Test [7] relates to Neuregulin-1 EGF-like domain. Put plainly: binders of neuregulin-1 EGF-like domain, primary screen, biochemical, small-molecule microarray, 635 nm fluorescence (AID 1081).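 Further: binding of the protein to compounds printed on small-molecule microarray slides.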 The conditions noted are these: small-molecule microarray binding, higher = more signal.
Test [8] is described as follows: FRG1 promoter luciferase signal modulators, primary screen, FRG1 inhibition for FSHD, cell-based, C2C12 myotubes, firefly/Renilla luciferase, luminescence (AID 1084). Conditions: higher = more signal, called active from +8 up or from −8 down.
Test [9] is described as follows: binders of probe aFST on microarray, primary screen, stem cell growth factor project, biochemical, small-molecule microarray, fluorescence 635/667 (AID 1086).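 Further: score merges 667 nm fluorescence with signal-to-noise of each printed compound spot.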 Conditions: higher = more signal.
A short description of test [10]: binders of probe aHhip on microarray, primary screen, stem cell growth factor project, biochemical, small-molecule microarray, fluorescence 635/667 (AID 1087).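 Further: score merges spot fluorescence at 667nm with spot signal to noise ratio.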 The conditions noted are these: higher = more signal.

Data on 13 compounds can be found in PubChem BioAssay.

Activity calls are given as the source filed them.

Sequence of Neurogenic locus notch homolog protein 2 (Homo sapiens) (Q04721 whole entry, looked up, canonical isoform): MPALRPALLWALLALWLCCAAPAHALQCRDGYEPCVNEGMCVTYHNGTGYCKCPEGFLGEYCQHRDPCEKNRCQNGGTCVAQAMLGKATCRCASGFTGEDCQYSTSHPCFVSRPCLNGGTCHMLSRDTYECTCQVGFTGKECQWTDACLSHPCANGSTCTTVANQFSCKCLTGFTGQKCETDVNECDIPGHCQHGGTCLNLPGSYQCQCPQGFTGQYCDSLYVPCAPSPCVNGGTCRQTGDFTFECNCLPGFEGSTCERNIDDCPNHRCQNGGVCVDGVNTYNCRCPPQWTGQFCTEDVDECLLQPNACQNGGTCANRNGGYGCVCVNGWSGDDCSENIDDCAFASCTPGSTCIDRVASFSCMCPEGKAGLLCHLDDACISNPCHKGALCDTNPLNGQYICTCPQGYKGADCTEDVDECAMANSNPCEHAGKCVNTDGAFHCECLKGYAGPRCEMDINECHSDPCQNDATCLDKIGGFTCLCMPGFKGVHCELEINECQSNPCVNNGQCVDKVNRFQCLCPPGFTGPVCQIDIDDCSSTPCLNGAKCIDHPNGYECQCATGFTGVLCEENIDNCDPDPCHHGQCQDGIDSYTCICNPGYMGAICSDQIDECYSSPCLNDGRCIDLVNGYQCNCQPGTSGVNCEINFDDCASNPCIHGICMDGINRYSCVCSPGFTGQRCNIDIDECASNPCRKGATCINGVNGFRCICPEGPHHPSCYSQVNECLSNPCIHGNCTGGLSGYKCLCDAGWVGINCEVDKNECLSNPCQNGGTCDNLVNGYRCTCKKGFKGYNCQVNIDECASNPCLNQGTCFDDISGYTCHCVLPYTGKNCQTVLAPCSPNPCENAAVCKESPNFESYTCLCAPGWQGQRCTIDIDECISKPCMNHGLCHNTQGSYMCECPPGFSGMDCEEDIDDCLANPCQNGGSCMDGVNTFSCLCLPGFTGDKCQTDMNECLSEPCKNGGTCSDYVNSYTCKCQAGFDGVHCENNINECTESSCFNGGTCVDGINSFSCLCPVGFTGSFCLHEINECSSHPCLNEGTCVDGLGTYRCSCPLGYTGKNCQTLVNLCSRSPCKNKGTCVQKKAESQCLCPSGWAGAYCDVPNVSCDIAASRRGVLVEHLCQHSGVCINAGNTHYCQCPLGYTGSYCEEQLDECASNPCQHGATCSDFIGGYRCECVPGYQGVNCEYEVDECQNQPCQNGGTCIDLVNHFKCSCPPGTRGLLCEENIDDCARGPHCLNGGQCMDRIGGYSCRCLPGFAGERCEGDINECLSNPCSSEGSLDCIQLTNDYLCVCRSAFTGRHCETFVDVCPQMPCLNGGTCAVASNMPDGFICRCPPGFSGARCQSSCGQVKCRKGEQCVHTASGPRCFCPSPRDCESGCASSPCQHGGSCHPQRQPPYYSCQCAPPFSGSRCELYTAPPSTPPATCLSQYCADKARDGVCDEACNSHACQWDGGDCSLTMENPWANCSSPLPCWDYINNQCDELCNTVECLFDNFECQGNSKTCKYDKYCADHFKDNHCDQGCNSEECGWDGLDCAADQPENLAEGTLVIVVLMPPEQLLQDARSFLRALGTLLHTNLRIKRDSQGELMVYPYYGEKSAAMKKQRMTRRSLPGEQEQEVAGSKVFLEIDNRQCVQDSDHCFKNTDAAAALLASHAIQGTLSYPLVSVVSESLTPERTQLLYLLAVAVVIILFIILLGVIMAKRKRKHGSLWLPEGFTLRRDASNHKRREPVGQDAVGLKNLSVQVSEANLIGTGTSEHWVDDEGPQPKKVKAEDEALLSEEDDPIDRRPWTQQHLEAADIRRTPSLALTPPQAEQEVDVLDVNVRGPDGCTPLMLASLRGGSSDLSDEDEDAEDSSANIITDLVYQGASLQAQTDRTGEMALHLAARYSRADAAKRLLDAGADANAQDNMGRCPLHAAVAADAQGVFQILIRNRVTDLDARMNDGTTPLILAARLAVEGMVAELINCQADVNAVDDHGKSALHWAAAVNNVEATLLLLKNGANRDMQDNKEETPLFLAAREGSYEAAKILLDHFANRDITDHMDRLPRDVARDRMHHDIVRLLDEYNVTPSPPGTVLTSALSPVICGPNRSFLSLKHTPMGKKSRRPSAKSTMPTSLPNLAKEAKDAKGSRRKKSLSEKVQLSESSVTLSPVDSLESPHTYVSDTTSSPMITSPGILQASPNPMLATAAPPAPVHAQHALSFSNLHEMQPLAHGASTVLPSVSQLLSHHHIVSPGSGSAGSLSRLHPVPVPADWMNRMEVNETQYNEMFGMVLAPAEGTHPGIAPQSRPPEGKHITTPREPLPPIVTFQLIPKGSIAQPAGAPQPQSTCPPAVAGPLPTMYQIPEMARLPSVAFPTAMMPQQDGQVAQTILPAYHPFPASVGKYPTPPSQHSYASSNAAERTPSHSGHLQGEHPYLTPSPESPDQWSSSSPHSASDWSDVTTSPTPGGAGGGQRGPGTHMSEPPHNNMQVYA
Sequence of Pro-neuregulin-1, membrane-bound isoform (Homo sapiens) (Q02297 whole entry, looked up, the tested form may be a part, canonical isoform): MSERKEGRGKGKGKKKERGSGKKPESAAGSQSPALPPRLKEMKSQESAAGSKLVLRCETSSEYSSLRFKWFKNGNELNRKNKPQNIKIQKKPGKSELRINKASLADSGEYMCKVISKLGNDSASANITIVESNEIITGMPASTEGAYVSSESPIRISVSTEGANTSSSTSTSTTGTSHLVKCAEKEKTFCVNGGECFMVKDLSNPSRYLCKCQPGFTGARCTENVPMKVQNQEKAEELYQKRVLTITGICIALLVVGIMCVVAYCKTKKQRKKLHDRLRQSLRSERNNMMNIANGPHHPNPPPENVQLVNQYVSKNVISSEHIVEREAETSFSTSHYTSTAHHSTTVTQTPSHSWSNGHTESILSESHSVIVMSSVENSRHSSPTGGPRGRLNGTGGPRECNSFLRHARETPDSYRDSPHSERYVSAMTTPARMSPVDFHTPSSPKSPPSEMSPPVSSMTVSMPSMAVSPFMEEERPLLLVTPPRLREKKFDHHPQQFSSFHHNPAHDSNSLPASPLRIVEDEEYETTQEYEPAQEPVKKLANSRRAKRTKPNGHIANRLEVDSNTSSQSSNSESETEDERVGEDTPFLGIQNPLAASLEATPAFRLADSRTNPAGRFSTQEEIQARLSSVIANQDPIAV

Take `CN(C)CCCNC(=O)[C@@H]1c2ccccc2C(=O)N(Cc2ccccc2C(F)(F)F)[C@H]1c1ccc(CO)cc1`: the composite z-score in [1] is 1; in test [2], -0.335; in test [3], -0.0416; in test [4], -0.702; in test [5] it was -1.03; in test [6], 1.01. Also, the composite z-score in test [7] was -0.23; in test [9] it was -0.0464; in test [10] it was -0.149. Further, the z-score in test [8] was -1.28 (inactive).
As for `COc1ccc([Si](C)(C)[C@@H]2[C@@H](CC(=O)N3CCC[C@H]3CO)O[C@]3(C(=O)N(Cc4cccc(N5CCCCC5=O)c4)c4ccccc43)[C@H]2C)cc1`, the composite z-score in test [1] was -0.398; in [2], 0.887; in [3] it was -0.116; in test [4] it was 0.411; in [5], 0.0236; in [6], 1.07. Besides, the figures for the composite z-score in [7], in [9] and in [10] were 1.07, -0.015 and -0.0296, respectively. Besides, in test [8], the z-score was -0.0792 (inactive).
`C=CC[C@@]1(C(=O)N(C)C)N=C(c2ccc(OCCCO)cc2)O[C@@H]1c1ccccc1CN=[N+]=[N-]`: the composite z-score is 0.151 in test [1]; 0.448 in test [2]; -0.0004 in test [3]; 1.01 in test [4]; 1.61 in test [5]; 1.68 in test [6]. Besides, the figures for the composite z-score in test [7], in [9] and in test [10] were 1.17, 1.18 and 0.0373, respectively. In test [8], the z-score was -2.64 (inactive).
In the case of `C=CCC(OC(C)=O)[C@@H]1[C@@H](N(Cc2cccc3ccccc23)C(=O)c2ccc(-c3ccccc3)cc2)c2cc(OCCCO)ccc2N1C(=O)Cc1ccc2ccccc2c1` (stereo not given in full), the composite z-score in [1] was -0.141; in test [2] it was 0.14; in [3] it was -0.0171; in [4], -0.272; in test [5], 0.07; in test [6], 0.022. The composite z-score in [7] is -0.374; in test [9], 0.481; in test [10], -0.134. The z-score in [8] was -0.94 (inactive).
Consider `CCCC#C[Si](O[C@H](CC)c1cn(Cc2ccccc2)nn1)(C(C)C)C(C)C`, for which the composite z-score in test [1] is -0.0658; in [2], 0.0418; in [3] it was 0.0252; in test [4] it was 0.435; in test [5], 0.734; in [6], 0.53. For the same compound, the composite z-score was 1.02 in [7], 0.278 in test [9] and -0.166 in test [10]. Besides, the z-score in [8] was 0.403 (inactive).
Turning to `COc1ccc(C(=O)Nc2cccc(CN3C(=O)[C@@]4(O[C@@H](CC(=O)N5CCC[C@H]5CO)[C@H]([Si](C)(C)c5ccc(OC)cc5)[C@H]4C)c4ccccc43)c2)cc1`, the composite z-score in test [1] was -0.226; in test [2], 0.484; in [3], -0.0625; in test [4], 0.0314; in test [5], 0.518; in test [6], 1.39. In addition, the composite z-score in test [7] was 1.13; in [9], -0.0084; in [10] it was -0.261. Besides, the z-score in [8] is -3.85 (inactive).
Take `C[N+](C)(C)CCCCNC(=O)[C@H]1C[C@H]2C(=O)N[C@@H](Cc3ccccc3)C(=O)N2[C@H]1c1cccc(OCCO)c1`: the composite z-score in test [1] is -0.397; in test [2], 1.29; in test [3], -0.0375; in [4], 1.21; in test [5] it was 0.641; in test [6] it was 1.06. Also, the composite z-score in test [7] turned out to be 1.36; in [9] it was 0.435; in test [10] it was 0.0373. Also, in test [8], the z-score was 2.28 (inactive).
For `C=C(CCCC)/C(=C/C[C@@H](OC(C)=O)c1ccc(CO)o1)c1cnc2ccccc2c1`, the composite z-score in test [1] is -0.593; in [2], 0.361; in test [3] it was -0.0744; in test [4], 1.14; in [5] it was 1.31; in test [6] it was 1.31. In addition, the composite z-score was 1.28 in [7], 0.128 in [9] and -0.179 in test [10]. Also, the z-score in [8] is -0.16 (inactive).
In the case of `O=C1C=C(c2ccccc2)C(=O)C2=C1CC([C@H]1Oc3ccccc3S(=O)(=O)N3CCC[C@@H]13)=CC2`, the composite z-score was -0.415 in [1]; -0.618 in test [2]; -0.119 in test [3]; -0.0024 in [4]; -0.103 in [5]; 0.0032 in test [6]. For the same compound, the figures for the composite z-score in test [7], in test [9] and in test [10] were -0.702, 1.49 and -0.0296, respectively. In addition, the z-score in test [8] was -0.7 (inactive).
Take `CC(C)(C)N1CC=CC23O[C@@H]4C=CCCOC(=O)C4[C@H]2C(=O)N(CCCCCCO)[C@@H]3C1=O` (stereo not given in full): the composite z-score was -0.0477 in test [1]; -1.39 in test [2]; -0.0628 in [3]; 0.0493 in test [4]; -0.615 in [5]; 1.36 in [6]. The composite z-score is 1.56 in test [7], -0.0273 in test [9] and -0.236 in test [10]. For the same compound, the z-score in test [8] is 0.908 (inactive).
Consider `COC(=O)c1cccc([C@H]2OC(=CC(=O)OC(C)C)C[C@@H](c3cccc(C(=O)OC)c3)O2)c1`, for which the composite z-score in [1] is -0.3; in [2] it was 2.67; in test [3] it was 0.357; in test [4], 1.14; in [5] it was 1.08; in [6] it was 1.4. The composite z-score was 1.12 in [7], 0.902 in [9] and -0.289 in test [10]. The z-score in [8] was 0.946 (inactive).
`CC(C)N1C(=O)c2ccccc2[C@](C)(C(=O)NCC(F)(F)F)[C@@H]1c1ccc(CO)cc1`: the composite z-score in [1] is 0.531; in test [2], -0.226; in test [3], -0.0698; in [4] it was -1; in [5], -0.334; in test [6] it was 0.583. For the same compound, the composite z-score in test [7] was 0.107; in test [9], -0.299; in test [10] it was -0.105. Moreover, in [8], the z-score was -0.229 (inactive).
As to `O=C(NC1CC1)[C@@H]1c2ccccc2C(=O)N(Cc2ccc(OC(F)(F)F)cc2)[C@H]1c1ccc(CO)cc1`, the composite z-score in [1] is 0.0273; in [2], 0.314; in [3] it was -0.0418; in [4], -0.0789; in [5] it was 0.354; in test [6], 1.38. Moreover, the results for the composite z-score in test [7], in test [9] and in test [10] were 0.793, 0.0427 and -0.0994, respectively. For the same compound, the z-score in test [8] is -0.859 (inactive).
